Measured values published in PubChem BioAssay.
Calls of active or inactive are those of the source. Unless noted, the rule behind the calls is not given here.

Tests used:
[1] = system: Wnt5a (protein binding on small-molecule microarray); test: small molecules binding Wnt5a protein – biophysical, small-molecule microarray, 635/667 nm fluorescence, primary screen (AID 1142); conditions: 635 nm fluorescence, higher = more signal;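 note: fluorescence read at 667 nm with signal to noise per printed feature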
[2] = ATP-based viability of Huh7 replicon cells – cell-based, CellTiter-Glo luminescence, basal, 48 h, cytotoxicity control for HCV replication inhibitor project, primary screen (AID 1143); conditions: higher = more signal, called active from +8 up or from −8 down;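 note: Huh7 hepatoma cells carrying a hepatitis C replication reporter with no stimulus; test concentration not given here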
[3] = Pseudomonas biofilm growth suppression – PAO1 strain, BacTiter-Glo luminescence, LB-PBS, primary screen (AID 1144); conditions: P. aeruginosa PAO1 biofilm, 12 h, higher = more signal
[4] = basal CRE-LacZ reporter activity in PC12 – cell-based, unstimulated, primary screen (AID 1145); conditions: no forskolin, luminescence, 4.5 h, higher = more signal, called active from +8 up or from −8 down
[5] = forskolin-driven CRE-LacZ activity in PC12 – cell-based, CRE-LacZ reporter, forskolin-stimulated, primary screen (AID 1146); conditions: luminescence, 4.5 h, higher = more signal, called active from +8 up or from −8 down;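 note: PC12 cells with 6xCRE LacZ reporter stimulated by forskolin 10 µM; beta-galactosidase reporter signal reflecting CREB driven transcription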
[6] = target: Streptavidin (Streptomyces avidinii) (UniProt P22629); test: compounds binding control protein streptavidin – biophysical, small-molecule microarray, 635/667 nm fluorescence, artefact control for SMM compound annotation, primary screen (AID 1147); conditions: higher = more signal;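 note: signal reflects streptavidin binding to arrayed compounds as a control protein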
Streptavidin (Streptomyces avidinii), sequence (P22629 whole entry, looked up): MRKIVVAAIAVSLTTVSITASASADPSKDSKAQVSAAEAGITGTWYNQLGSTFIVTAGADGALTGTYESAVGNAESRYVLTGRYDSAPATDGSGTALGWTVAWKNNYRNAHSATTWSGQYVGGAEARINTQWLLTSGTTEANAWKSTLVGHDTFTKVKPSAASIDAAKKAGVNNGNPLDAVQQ

[7] = probe aInhba binding on compound microarray – biochemical, small-molecule microarray, 635/667 nm fluorescence, primary screen (AID 1148); conditions: higher = more signal;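 note: score merges 667nm spot fluorescence with signal-to-noise for antibody binding to printed compounds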
Torsin-1A (Homo sapiens) [8] = target: Torsin-1A (Homo sapiens) (UniProt O14656); test: TOR1A wild-type binding on microarray – cell lysate, small-molecule microarray, lysate, 635/667 nm, primary screen (AID 1149); conditions: COS7 hTOR1A-WT lysate, 635 nm fluorescence, higher = more signal
Torsin-1A (Homo sapiens), sequence (O14656 whole entry, looked up): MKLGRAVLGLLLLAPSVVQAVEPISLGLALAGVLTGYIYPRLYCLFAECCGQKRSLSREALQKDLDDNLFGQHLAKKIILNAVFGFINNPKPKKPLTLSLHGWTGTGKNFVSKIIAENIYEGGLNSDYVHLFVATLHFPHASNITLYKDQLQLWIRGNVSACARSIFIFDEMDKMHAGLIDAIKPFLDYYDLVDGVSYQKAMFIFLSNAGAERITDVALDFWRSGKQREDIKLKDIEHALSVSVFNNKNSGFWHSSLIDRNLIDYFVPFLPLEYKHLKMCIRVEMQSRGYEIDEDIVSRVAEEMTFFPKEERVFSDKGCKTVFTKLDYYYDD

Torsin-1A (Homo sapiens) [9] = target: Torsin-1A (Homo sapiens) (UniProt O14656); test: torsin A mutant lysate binding on microarrays – cell lysate, small-molecule microarray, COS7 lysate, 635/667 nm fluorescence, primary screen (AID 1150); conditions: COS7 hTOR1A mutant lysate, 635 nm fluorescence, higher = more signal;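 note: score pools 667 nm emission and signal to noise measuring lysate protein binding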
[10] = system: Sonic hedgehog protein (Shh); test: Sonic hedgehog microarray binding compounds – biochemical, small-molecule microarray, 635/667 nm fluorescence, primary screen (AID 1151); conditions: 635 nm fluorescence, higher = more signal;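 note: Shh protein binding to compounds spotted on small-molecule microarray slides; score combines spot fluorescence intensity with signal-to-noise across triplicate slides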
[11] = optical density shifts of acrAB sulA E. coli – strain DRC41, OD650, 48 h, E. coli filamentation inducer project, primary screen (AID 1152); conditions: higher = more signal, called active from +8 up or from −8 down;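 note: E. coli MC1000 strain DRC41 lacking acrAB efflux pump and sulA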
[12] = probe aLefty1 binding on compound microarray – biochemical, small-molecule microarray, 635/667 nm fluorescence, primary screen (AID 1153); conditions: higher = more signal;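 note: score merges spot fluorescence with signal-to-noise ratio from the scanned slide images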
[13] = plasmodial surface anion channel blockers, osmotic lysis – cell-based, P. falciparum Indochina, OD700, 1 h, primary screen (AID 1154); conditions: P. falciparum Indochina infected RBC osmotic lysis, higher = more signal, called active from +8 up or from −8 down
[14] = plasmodial surface anion channel blockers, osmotic lysis – cell-based, P. falciparum Indochina, OD700, 2 h, primary screen (AID 1155);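 note: lysis reports solute entry through the parasite surface anion channel PSAC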; conditions: P. falciparum Indochina infected erythrocytes, higher = more signal, called active from +8 up or from −8 down
[15] = changes in parasitized red cell lysis, either direction – P. falciparum Indochina, OD700, 3 h, PSAC antagonist project, primary screen (AID 1156); conditions: P. falciparum-infected erythrocytes, osmotic lysis, higher = more signal, called active from +8 up or from −8 down
[16] = plasmodial surface anion channel blockers, osmotic lysis – cell-based, P. falciparum Indochina, OD700, 18 h, primary screen (AID 1157); conditions: P. falciparum Indochina infected erythrocytes, osmotic lysis OD700, 18 h; higher = more signal, called active from +8 up or from −8 down
[17] = S6 kinase pathway phospho-S6 level changes – cell-based, A549, cytoblot, luminescence, serum-stimulated, primary screen (AID 1158); conditions: 5 h, higher = more signal;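 note: serum-stimulated A549 lung adenocarcinoma cells; signal is phosphorylated S6 detected by cytoblot immunostaining with HRP secondary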
[18] = target: NADPH oxidase 2 (Homo sapiens) (UniProt P04839); test: compounds shifting NOX2 Amplex Red fluorescence – cell-based, HEK293-NOX2, PMA-stimulated, NOX inhibitor project, primary screen (AID 1159); conditions: 45 min, higher = more signal, called active from +8 up or from −8 down; note: test concentration not given here
NADPH oxidase 2 (Homo sapiens), sequence (P04839 whole entry, looked up): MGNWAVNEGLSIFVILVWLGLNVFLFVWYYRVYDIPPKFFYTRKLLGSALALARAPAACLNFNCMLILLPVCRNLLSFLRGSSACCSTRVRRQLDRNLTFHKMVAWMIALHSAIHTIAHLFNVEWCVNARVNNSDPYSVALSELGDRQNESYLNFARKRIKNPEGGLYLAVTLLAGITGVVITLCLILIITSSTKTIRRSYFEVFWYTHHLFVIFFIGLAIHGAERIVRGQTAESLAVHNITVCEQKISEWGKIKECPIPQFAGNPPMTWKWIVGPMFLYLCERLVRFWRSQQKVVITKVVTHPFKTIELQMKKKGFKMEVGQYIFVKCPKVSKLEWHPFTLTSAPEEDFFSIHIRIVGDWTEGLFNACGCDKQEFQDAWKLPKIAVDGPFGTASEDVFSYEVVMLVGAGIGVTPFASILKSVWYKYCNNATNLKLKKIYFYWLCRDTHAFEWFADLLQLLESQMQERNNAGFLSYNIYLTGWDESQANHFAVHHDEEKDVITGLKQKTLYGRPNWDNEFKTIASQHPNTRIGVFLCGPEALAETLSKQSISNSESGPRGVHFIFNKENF

[19] = target: NADPH oxidase 4 (Homo sapiens) (UniProt Q9NPH5); test: compounds shifting NOX4 Amplex Red fluorescence – cell-based, HEK293-NOX4, tetracycline-induced, NOX inhibitor project, primary screen (AID 1160); conditions: HEK293-NOX4, Amplex Red H2O2 fluorescence, 45 min; higher = more signal, called active from +8 up or from −8 down
NADPH oxidase 4 (Homo sapiens), sequence (Q9NPH5 whole entry, looked up): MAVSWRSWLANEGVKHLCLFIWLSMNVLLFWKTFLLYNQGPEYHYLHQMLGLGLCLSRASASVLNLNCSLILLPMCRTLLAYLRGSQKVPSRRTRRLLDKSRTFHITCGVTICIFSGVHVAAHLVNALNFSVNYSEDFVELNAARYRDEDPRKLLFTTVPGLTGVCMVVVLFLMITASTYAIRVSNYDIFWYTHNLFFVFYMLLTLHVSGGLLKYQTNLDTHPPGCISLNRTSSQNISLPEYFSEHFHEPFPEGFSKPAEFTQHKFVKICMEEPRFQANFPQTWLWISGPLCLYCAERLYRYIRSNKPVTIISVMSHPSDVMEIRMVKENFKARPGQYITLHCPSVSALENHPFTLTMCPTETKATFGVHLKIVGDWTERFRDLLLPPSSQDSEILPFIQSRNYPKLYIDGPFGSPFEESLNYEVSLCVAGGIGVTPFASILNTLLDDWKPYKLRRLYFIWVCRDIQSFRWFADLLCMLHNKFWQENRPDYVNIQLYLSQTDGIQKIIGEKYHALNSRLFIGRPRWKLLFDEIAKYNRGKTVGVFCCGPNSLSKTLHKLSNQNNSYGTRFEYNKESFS

[20] = target: NADPH oxidase 5 (Homo sapiens) (UniProt Q96PH1); test: compounds shifting NOX5 Amplex Red fluorescence – cell-based, HEK293-NOX5, NOX inhibitor project, primary screen (AID 1161); conditions: HEK293-NOX5, ionomycin, 45 min, higher = more signal
NADPH oxidase 5 (Homo sapiens), sequence (Q96PH1 whole entry, looked up): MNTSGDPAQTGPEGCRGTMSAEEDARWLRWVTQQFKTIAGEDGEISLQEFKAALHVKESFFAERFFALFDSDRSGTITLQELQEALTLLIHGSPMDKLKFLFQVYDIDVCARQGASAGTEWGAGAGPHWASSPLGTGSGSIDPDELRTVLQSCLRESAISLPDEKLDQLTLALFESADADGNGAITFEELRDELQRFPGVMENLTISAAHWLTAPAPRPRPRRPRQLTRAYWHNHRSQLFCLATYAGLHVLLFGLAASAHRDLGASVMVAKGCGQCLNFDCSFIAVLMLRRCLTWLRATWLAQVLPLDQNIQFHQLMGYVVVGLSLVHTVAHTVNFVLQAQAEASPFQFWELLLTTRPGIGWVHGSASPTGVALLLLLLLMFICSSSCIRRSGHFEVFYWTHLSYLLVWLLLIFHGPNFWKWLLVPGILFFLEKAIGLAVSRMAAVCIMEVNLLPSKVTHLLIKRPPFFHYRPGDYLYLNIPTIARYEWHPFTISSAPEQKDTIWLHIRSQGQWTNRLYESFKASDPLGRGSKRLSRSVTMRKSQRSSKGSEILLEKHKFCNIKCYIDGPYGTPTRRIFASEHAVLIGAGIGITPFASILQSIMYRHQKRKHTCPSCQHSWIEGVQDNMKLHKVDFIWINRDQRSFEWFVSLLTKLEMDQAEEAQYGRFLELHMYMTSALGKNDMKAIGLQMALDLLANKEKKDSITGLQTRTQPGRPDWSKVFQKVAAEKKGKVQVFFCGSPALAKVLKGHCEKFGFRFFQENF

Structure (SMILES) | composite z-score [1] | z-score [2] | z-score [3] | z-score [4] | z-score [5] | composite z-score [6] | composite z-score [7] | composite z-score (Torsin-1A (Homo sapiens) [8]) | composite z-score (Torsin-1A (Homo sapiens) [9]) | composite z-score [10] | z-score [11] | composite z-score [12] | z-score [13] | z-score [14] | z-score [15] | z-score [16] | z-score [17] | z-score [18] | z-score [19] | z-score [20]
CCOC(=O)C1=C[C@@H](C(C)(C)C)N(S(=O)(=O)c2ccc(C)cc2)[C@H]1c1ccccc1 | 0.251 | -4.44 (inactive) | 1.43 (inactive) | 0.696 (inactive) | -0.276 (inactive) | 1.29 | 0.27 | 0.0214 | 0.611 | 0.871 | -0.492 (inactive) | 0.407 | -0.132 (inactive) | 0.457 (inactive) | -0.803 (inactive) | -0.0282 (inactive) | -0.667 | -0.707 (inactive) | -0.655 (inactive) | -0.083
Cc1ccc(N2C(=O)c3ccccc3[C@](C)(C(=O)NCc3ccccc3)[C@@H]2c2ccc(CO)cc2)nc1 | 0.135 | -2.21 (inactive) | 0.493 (inactive) | 0.351 (inactive) | -1.32 (inactive) | 0.0831 | 0.0561 | 0.197 | 0.185 | 0.547 | 0.465 (inactive) | 0.205 | 2.01 (inactive) | 0.161 (inactive) | 0.385 (inactive) | 0.305 (inactive) | 0.389 | 0.37 (inactive) | -1.75 (inactive) | -0.583
COCCOC(=O)N1C(=O)[C@@]2(c3cc(C#CCC(C(=O)OC)C(=O)OC)ccc31)[C@H](C(=O)NC[C@H](O)c1ccccc1)[C@H]1C(=O)O[C@H](c3ccccc3)[C@H](c3ccccc3)N1[C@@H]2c1ccc(OCCO)cc1 | -0.157 | -1.01 (inactive) | 0.366 (inactive) | 0.895 (inactive) | -0.102 (inactive) | 0.688 | -0.0804 | -0.012 | 0.367 | 1.69 | 0.0789 (inactive) | -0.118 | 7.02 (inactive) | 2.02 (inactive) | 0.53 (inactive) | 1.12 (inactive) | -0.273 | 1.41 (inactive) | 0.805 (inactive) | 0.938
[N-]=[N+]=NCc1ccccc1C[C@]1(C(=O)N2CCOCC2)COC(c2ccc(OCCCO)cc2)=N1 | 0.0879 | -3.07 (inactive) | -0.983 (inactive) | 1.69 (inactive) | -0.931 (inactive) | 1.6 | 0.0888 | 1.71 | 1.56 | 0.179 | 2.57 (inactive) | 0.691 | 26.6 (active) | 15 (active) | 3.85 (inactive) | 2.64 (inactive) | 0.338 | -3.84 (inactive) | -0.698 (inactive) | -3.14
C=CCC(OC(C)=O)[C@@H]1[C@@H](N(Cc2cccc3ccccc23)C(=O)c2ccc(-c3ccccc3)cc2)c2cc(OCCCO)ccc2N1C(=O)c1ccc(-c2ccccc2)cc1 (stereo not given in full) | 0.09 | 0.457 (inactive) | -0.1 (inactive) | 0.367 (inactive) | 0.859 (inactive) | 0.361 | 0.114 | 0.162 | 0.0809 | 0.286 | -0.883 (inactive) | -0.06 | 0.311 (inactive) | -1.06 (inactive) | -0.942 (inactive) | -0.454 (inactive) | -0.0997 | 0.582 (inactive) | 0.688 (inactive) | 0.296
O=C1O[C@H](c2ccccc2)[C@H](c2ccccc2)N2[C@H]1[C@@H](C(=O)O)[C@]1(C(=O)Nc3ccc(C#CC4(O)CCCCCC4)cc31)[C@H]2c1ccc(O)cc1 | -0.243 | -3.06 (inactive) | -2.13 (inactive) | -1.29 (inactive) | -1.14 (inactive) | -0.467 | -0.152 | -0.449 | 0.198 | -0.335 | 2.05 (inactive) | 0.0355 | -0.224 (inactive) | -0.925 (inactive) | -2.31 (inactive) | -1.16 (inactive) | 1.65 | 0.867 (inactive) | -0.353 (inactive) | -1.06
COCCCNC(=O)[C@@]1(Sc2ccc(C)cc2)CC(=O)N(C(C)C)[C@@H]1c1ccc(CO)cc1I | -0.0469 | -4.86 (inactive) | -0.96 (inactive) | 0.0655 (inactive) | 1.35 (inactive) | -0.671 | -0.0762 | 0.154 | 1.18 | -0.005 | -0.158 (inactive) | 0.0445 | 6.72 (inactive) | -0.602 (inactive) | 0.349 (inactive) | -1.49 (inactive) | 1.61 | 1.77 (inactive) | -1.47 (inactive) | -0.854
[N-]=[N+]=Nc1ccccc1C[C@@]1(C(=O)O)N=C(c2ccc(OCCCO)cc2)O[C@@H]1c1ccccc1N=[N+]=[N-] | -0.166 | -1.92 (inactive) | 0.0288 (inactive) | 2.09 (inactive) | -0.333 (inactive) | 1.96 | 0.151 | 0.0274 | 0.286 | -0.744 | -0.855 (inactive) | 0.384 | 29.2 (active) | 24.7 (active) | 0.648 (inactive) | 4.53 (inactive) | 0.664 | -0.041 (inactive) | 1.17 (inactive) | 1.57
NC(=O)NCC#Cc1ccc2c(c1)[C@]1(C(=O)N2)[C@H](C(=O)N2CCN(c3ncccn3)CC2)[C@H]2C(=O)O[C@H](c3ccccc3)[C@H](c3ccccc3)N2[C@@H]1c1ccc(OCCO)cc1 | 0.388 | 0.0749 (inactive) | -0.534 (inactive) | -0.231 (inactive) | 0.156 (inactive) | 0.644 | 0.0391 | 0.237 | 0.875 | 0.963 | 0.682 (inactive) | 0.309 | 5.91 (inactive) | 1.66 (inactive) | -0.015 (inactive) | 0.689 (inactive) | -0.24 | 1.44 (inactive) | 1.1 (inactive) | 1.12
